Measured values from PubChem BioAssay (NCI).
Compounds without any hit were thinned out: in the full panel of roughly 79,000, 15% have a hit. Rule as the data show it: active = growth inhibition above about 70%; inactive = the rest.

Experiments:
[1] = NCI Yeast Anticancer Drug Screen. Data for the rad50 strain (AID 155);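 also: 0% = growth of vehicle-only cultures of the same strain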; conditions: S. cerevisiae rad50 strain growth inhibition; at 50.0 µM; active compounds read high
Summary of the method: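 Relative growth inhibition (compound vs vehicle) was measured in yeast with a defined repair-gene alteration.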

[2] = NCI Yeast Anticancer Drug Screen. Data for the mec2-1 strain (AID 157); conditions: S. cerevisiae mec2-1 strain, at 50.0 µM, active compounds read high
Summary of the method: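 Using mec2-1 yeast: add compound, measure growth, express inhibition versus vehicle-treated cultures.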

[3] = NCI Yeast Anticancer Drug Screen. Data for the sgs1 mgt1 strain (AID 161);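 also: 0% = growth of cultures given vehicle only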; conditions: S. cerevisiae sgs1 mgt1 strain, at 50.0 µM, active compounds read high
Summary of the method: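 Percent growth inhibition was derived by comparing compound-exposed mutant yeast with vehicle-exposed cultures. The strain carries alterations in DNA damage repair.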

[4] = NCI Yeast Anticancer Drug Screen. Data for the cln2 rad14 strain (AID 165);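 also: 0% = growth equal to vehicle treated cultures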; conditions: S. cerevisiae cln2 rad14 strain, at 50.0 µM, active compounds read high
Summary of the method: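 Yeast strain cln2 rad14, bearing defects in cell cycle control and DNA repair, serves as the test system; values reflect growth inhibition compared with vehicle.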

[5] = NCI Yeast Anticancer Drug Screen. Data for the bub3 strain (AID 167); conditions: S. cerevisiae bub3 mutant strain, at 50.0 µM, active compounds read high
Summary of the method: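 Screening used yeast with an engineered genetic alteration affecting cell cycle control. Compound-exposed cultures were compared with vehicle cultures, and reduced growth was taken as inhibition.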

[6] = NCI Yeast Anticancer Drug Screen. Data for the mlh1 rad18 strain (AID 175); conditions: S. cerevisiae mlh1 rad18 strain growth inhibition; at 50.0 µM; active compounds read high
Summary of the method: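 Steps: expose repair-defective yeast to compound; measure growth; express inhibition against vehicle-treated controls.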

Measured: growth inhibition

O=C(NC[N+]12CCO[B-]1(c1ccccc1)OCC2)c1ccccc1O (stereo not given)
inactive: [1] 25.9% | [2] -8.4% | [3] 4.7% | [4] 13.3% | [5] -0.75%

O=S1c2ccccc2N=C(c2ccc3ccccc3c2)CC1c1ccccc1F (stereo not given)
inactive: [1] -1.1% | [2] -2.95% | [3] 12.3% | [4] 4.45% | [5] 2.45%

S=C1NCCN1c1ccc(Cl)cc1
inactive: [1] -16.4% | [2] -16.1% | [3] -20.4% | [4] -21.8% | [5] -30.5%

CC(C)N(C(=O)c1cccc(C(=O)N(C(C)C)C(C)C)c1)C(C)C
inactive: [1] 12.7% | [2] 2.45% | [3] 0.25% | [4] 11.3% | [5] 16.9%

Oc1nc2nc[nH]n2c1N=Nc1ccccc1
inactive: [1] -22.7% | [2] -12.9% | [3] -7.5% | [4] -12.5% | [5] 10.3%

O=Nc1c(O)[nH]c2c(Cl)cccc12
inactive: [1] 0.1% | [2] -10.2% | [3] -15.2% | [4] -20.4% | [5] -18.2%

CC1(C)OC2C(O1)[C@H]1OC(C(Cl)(Cl)Cl)=N[C@H]1C(I)[C@H]2N1C(=O)c2ccccc2C1=O (stereo not given in full)
inactive: [1] 0.25% | [2] -45.9% | [3] -5.15% | [4] -52.6% | [5] -5.9%

O=C(Cc1ccccc1)OCC(=O)c1ccc(-c2ccccc2)cc1
inactive: [1] -1.05% | [2] 15.1% | [3] 0.9% | [4] 39.8% | [5] 19.1% | [6] -5.15%

CC1COC(C(C)c2ccccc2)O1 (stereo not given)
inactive: [1] -0.05% | [2] -18.4% | [3] -10.8% | [4] -35.2% | [5] -29.9%

CN(C)Cc1cc(C(=O)/C=C/c2c(F)cccc2Cl)cc(CN(C)C)c1O
inactive: [1] 1.7% | [2] 21.4% | [3] 2.35% | [4] 1.05% | [5] -13.8%

CCC(CC)C(=O)OCCCc1ccccc1
inactive: [1] 3.95% | [2] -0.05% | [3] 10.4% | [4] -7.4% | [5] 11.9%

O=C(O)c1cc(/C=C/c2cc(O)ccc2O)ccc1O
inactive: [1] -14.7% | [2] -21.8% | [3] -24.8% | [4] -2.05% | [5] -33.4%

Cc1ccc(NC2=CC(=O)c3ccccc3C2=O)cc1
inactive: [1] 22.4% | [2] 6.45% | [3] 17.8% | [4] -26.9% | [5] 13.8%

CCOC(=O)C(=CNc1ccc(N(CC)CC)cc1)C(=O)OCC
inactive: [1] -12.7% | [2] -7.85% | [3] -8% | [4] 47.6% | [5] 8.3%

C=CCN1C(N)=C(C#N)C(C#N)(C#N)C1CCC (stereo not given)
inactive: [1] 1.2% | [2] 7.65% | [3] -47.9% | [4] 15.8% | [5] -16.6%

CCCCOC1OC[N+](C)(C)CC1(C)C (stereo not given)
inactive: [1] 20.2% | [2] -2.65% | [3] -10.1% | [4] 3.7% | [5] -0.45%

OCC1OC(n2cc(I)c3c(Cl)ncnc32)C(O)C1O (stereo not given)
inactive: [1] 0.7% | [2] -15.4% | [3] -4.05% | [4] -36.8% | [5] 1.6%

Cc1ccc(C(=N)c2ccccc2Cc2ccccc2)cc1C
inactive: [1] -11.7% | [2] -2.45% | [3] -15.1% | [4] -12.2% | [5] 7.9% | [6] -27.9%

CCC(C)C1(C)OC1C(=O)OC (stereo not given)
inactive: [1] -2.7% | [2] -31.6% | [3] -42.4% | [4] 22.1% | [5] -41%

CC1(C(=O)Sc2ccccc2)OC1(C)c1ccccc1 (stereo not given)
inactive: [1] -8.5% | [2] 7.65% | [3] 4.85% | [4] -28.1% | [5] 14.8%

COc1cccc(C=Nc2ccc(N(C)C)cc2)c1O.COc1cccc(C=Nc2ccc(N(C)C)cc2)c1O.[Co]
inactive: [1] 31.4% | [2] 5.55% | [3] 14.6% | [4] 2.9% | [5] 8.25%

Cc1ccc2ccc(-c3cc4ccccc4s3)nc2c1
inactive: [1] -12.2% | [2] -9.75% | [3] -1.5% | [4] -81.8% | [5] -9.5%

COc1cc(NS(C)(=O)=O)ccc1Nc1c2ccccc2nc2c1[nH]c1ccc(NC3OC(CO)C(O)C(O)C3O)cc12 (stereo not given)
inactive: [1] 53.8% | [2] -4.9% | [3] 3.35% | [4] 0.2% | [5] -26.3%

CSc1nc2c(c(=O)[nH]1)N=C(c1ccccc1)CC(c1ccccc1)N2 (stereo not given)
inactive: [1] 7.45% | [2] 14.7% | [3] 17.8% | [4] -0.55% | [5] 22.6%

O=C(c1ccccc1)C(c1ccccc1)S(=O)(=O)N1CCCC1 (stereo not given)
inactive: [1] -4.65% | [2] 5.65% | [3] 21.6% | [4] -1.4% | [5] 12.7%

CCN(CC)CCCNc1ccc2ncn3c4ccc(O)cc4c(=O)c1c23
inactive: [1] -14.8% | [2] -36.3% | [3] -54% | [4] 11.8% | [5] -27.8%

CC12CC3C(CC1O2)C3(C)C (stereo not given)
inactive: [1] -30.2% | [2] -19.6% | [3] -32.8% | [4] 2.5% | [5] 1.35%

CCCCCC/C(C)=C/CCC(C)=O
inactive: [1] 12.4% | [2] 4.15% | [3] 14.8% | [4] 11.3% | [5] 4.7%

COc1cc2c(c(OC)c1OC)-c1ccc(OC)c(=O)cc1C(NC(=O)COc1ccccc1)CC2 (stereo not given)
inactive: [1] 16.5% | [2] -28.6% | [3] 15.2% | [4] 11.2% | [5] 6.95%

O=C(O)c1cscc1-c1ccccc1
inactive: [1] 2.5% | [2] -0.05% | [3] -6.9% | [4] -19.9% | [5] -12.1%

C=C(C(=O)NC1CCCCC1)c1ccccc1
inactive: [1] -9.2% | [2] -22.4% | [3] -8.2% | [4] -12.4% | [5] 8.25%

CC1=C(c2cc(C(=O)Nc3nccs3)nc(NC#N)n2)Sc2ccccc2N1
inactive: [1] -9.2% | [2] 5.4% | [3] -8.65% | [4] 15.2% | [5] 4.5%

Cc1ccc(/C=C/C(=N/NC(=O)c2ccccc2)C(C)CN(C)C)cc1 (stereo not given)
inactive: [1] 6.6% | [2] 5.65% | [3] 6.45% | [4] -11.2% | [5] 0.25%

Fc1c(F)c(-c2c(F)c(F)c(Br)c(F)c2F)c(F)c(F)c1Br
inactive: [1] 2.5% | [2] -14.6% | [3] -7.45% | [4] 6.15% | [5] 20.6% | [6] -0.65%

CC1=C(C(=O)Nc2ccc(C)cc2)C(c2cccc([N+](=O)[O-])c2)C(C(=O)Nc2ccc(C)cc2)=C(C)N1
inactive: [1] 14.9% | [2] 24.3% | [3] 22.5% | [4] 13.8% | [5] 41%

COc1ccc(NC(=O)Nc2ccc(Br)cc2)cc1
inactive: [1] -9.55% | [2] 5.7% | [3] -0.15% | [4] -34% | [5] -4.6%

O=S(CC(O)(c1ccccc1)c1ccccc1)c1ccccc1 (stereo not given)
inactive: [1] 6.55% | [2] 14.4% | [3] 18% | [4] 36.2% | [5] 30.9%

COc1c(C)c2c(c(C)c1Cl)Oc1c(C=O)c(O)c(Cl)c(C)c1C(=O)O2
inactive: [1] 55% | [2] 25.4% | [3] 44.9% | [4] 23.6% | [5] 29.4%

O=C1NN=C(C(O)c2ccccc2)C1(O)c1ccccc1 (stereo not given)
inactive: [1] 8.3% | [2] -6.25% | [3] -0.65% | [4] 0.2% | [5] 2.5%

CN1C(=O)C(Cl)(C#N)C(c2ccccc2)N(C)C1c1ccccc1 (stereo not given)
inactive: [1] 5.7% | [2] 8.05% | [3] 18% | [4] -37.9% | [5] 39.4%

COc1cc(Nc2nc3ccccc3nc2-c2cccs2)cc(OC)c1OC
inactive: [1] 4.8% | [2] 14% | [3] 29.6% | [4] 29.8% | [5] 26.1% | [6] 6%

Cc1c(C)c(C)c(CN2CC(=O)c3ccccc3C2=O)c(C)c1C
inactive: [1] 18% | [2] 13.7% | [3] 4% | [4] 14.1% | [5] 10.6% | [6] 15.5%

Cc1ccc(O)c(C2C=CCC2)c1 (stereo not given)
inactive: [1] 8.6% | [2] -7.25% | [3] 22.8% | [4] 7.5% | [5] -1.35% | [6] 4.2%

Cc1ccc(/C=C/C(=O)c2sc(-n3nc(-c4ccccc4)cc3-c3ccccc3)nc2C)cc1
inactive: [1] -2.3% | [2] -6.85% | [3] -29.9% | [4] 5.6% | [5] 20.1% | [6] -7.4%

CCCCCCCCCC(=O)Oc1cccc2onc(C)c12
inactive: [1] -21.2% | [2] -43.5% | [3] -20.2% | [4] -7.8% | [5] -13.5% | [6] -10.8%

C=C(CN(C)C)C(=O)c1ccc(C(=O)C(=C)CN(C)C)cc1
inactive: [1] -1.4% | [2] 6.85% | [3] 2.2% | [4] -2.15% | [5] 0.65% | [6] 6.4%

COc1ccc(C[C@@H]2Cc3cc(OC)c(OC)cc3CN2C)cc1
inactive: [1] 27.4% | [2] 4.6% | [3] 19.6% | [4] 5.65% | [5] 10.9% | [6] 21.4%
